Experimental data: the supplement of paper PMC10338343
± gives the standard deviation. Over roughly 6,200 sequences, “pre-steady-state target cleavage rate” has its median near 0.29; the highest 2% begin near 2. Shown is part of a subset that was picked to be rich in the highest values.

Test system: MIWI (PIWIL1) piRISC loaded with piRNA #1 (30 nt)
Test: pre-steady-state target cleavage rate (min^-1); MIWI and MILI are mouse PIWI proteins and EfPiwi is from a freshwater sponge; tags in brackets are library labels; higher = faster piRNA-guided slicing of the target
Details: guide: piRNA #1 5'p-UGAGGUAGUAGGUUGUAUAGUAUCCAGAGG; auxiliary factor: 500 nM mouse GTSF1
In short: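 Three pooled Cleave-'n-Seq trials supplied the data, with k3 capped at 0.0001 min^-1. In each, […] transcribed, DNA-blocked target RNA library and 1 nM active affinity-purified piRISC with one synthetic guide reacted in HEPES–potassium acetate buffer at 33 °C for 0–8 or 0–960 min, with or without 500 nM GTSF1 partner protein. Uncleaved targets were sequenced and normalised to depth and to weakly complementary targets. A burst-and-steady-state fit provided the pre-steady-state cleavage rate.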
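Also: 1 nM active piRISC with 0.1 nM target library at 33 °C single turnover.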

Sequence | pre-steady-state target cleavage rate
GCAUCUGGAUACUAUACAACCUACUACCUCA | 1.82 ± 0.087
GCUCUGGAUAGUAUUCAACCUACUACCUCA | 0.849 ± 0.044
GCUCUGGAUACUUACAACCUACUACCUCA | 1.18 ± 0.1
GCUCAGGAUACUAAACAACCUACUACCUCA | 1.95 ± 0.12
GGACUCCAUACUAUACAACCUACUACCUCA | 1.67 ± 0.11
GCACUGGUUACUAUACAACCUACUACCUCA | 1.84 ± 0.11
GCUCAGGAUACUAUACAACCUACUACCACA | 1.75 ± 0.1
GGAGACCUAUGAUAACAACCUACAUGGAGA [g8:g16:cont:t1A] | < 0.0001
CCUCUGGUUACAAUACAACCUACUACCUCA | 2.15 ± 0.13
GGAGACCUAACAAUACAACCUACUACCUGA | 0.00542 ± 0.0049
GGUCAGCAUACUAUACAACCUACUACCUCA | 1.81 ± 0.096
GGAGUGAUACUAUACAACCUACUACCUCA | 1.77 ± 0.11
GCUCUGGAUACUAUCAACCUACUACCUCA | 1.78 ± 0.12
CCUCUGGAUACUAUGCAACCUACUACCUCA | 2.09 ± 0.13
GCUCUGGAUACUAUACAACCUACUACCUA | 1.37 ± 0.1
GGAGUGGAUACUAUACAACCUACGUACCUCA | 0.712 ± 0.076
GGUCUCGAUACUAAACAACCUACUACCUCA | 1.68 ± 0.12
CCUCUGGCUACUAUACAACCUACUACCUCA | 2.25 ± 0.11
GGAGACCAUACUAUACAACCUACCUACCUCA | 1.06 ± 0.066
CCUCUGGUUACUAUACAACCUACUACCACA | 1.79 ± 0.14
GGACUGCGAUACUAUACAACCUACUACCUCA | 1.79 ± 0.13
GGAGACCUAACUAAACAACCUACUAGCUCA | 0.0502 ± 0.019
GGACUGGAUACUAUACAACGUACUACCUGA | 0.377 ± 0.047
GGUCUAGAUACUAUACAACCUACUACCUCA | 1.81 ± 0.11
GGAGAGGAUACUUUAGAACCUACUACCUCA | 0.919 ± 0.051

Sequence | pre-steady-state target cleavage rate
GCUCUGGAUACCAUACAACCUACUACCUCA | 0.756 ± 0.059
GCUCAGGAUACUAUUCAACCUACUACCUCA | 2.09 ± 0.13
GGUCUCGAUACAAUACAACCUACUACCUCA | 1.77 ± 0.12
GCUCUAGAUACUAUACAACCUACUACCUCA | 2.09 ± 0.12
GGUCUGGAUACUAUACUUCCUACUACCUCA | 0.248 ± 0.029
CCUCUGGAUACUAAACAACCUACAACCUCA | 1.48 ± 0.12
GGUGACGAUACUAUACAACCUACUACCUCA | 1.82 ± 0.098
GGAGACGAUACUAUACAACCUACUACCUCCA | 2.06 ± 0.12
GCUCUCGAUACUAUACAACCUACUACCUCA | 1.86 ± 0.11
GGUCCUGGAUACUAUACAACCUACUACCUCA | 1.97 ± 0.099
CCUCUGGCAUACUAUACAACCUACUACCUCA | 2.31 ± 0.12
GGACUGGAUACUAUACAACCUAUUACCUCA | 0.86 ± 0.075
GCUCGUGGAUACUAUACAACCUACUACCUCA | 1.85 ± 0.095
GGAGUGGAUACUAUCACAACCUACUACCUCA | 1.49 ± 0.12
GGUCAUGGAUACUAUACAACCUACUACCUCA | 1.85 ± 0.11
GCUUCUGGAUACUAUACAACCUACUACCUCA | 1.94 ± 0.091
GGUCUGAUACUAUACAACCUACUACCUCA | 1.79 ± 0.1
GGUCUCGAUACUAUACAACCUACUACCACA | 0.758 ± 0.064
GGAGACGAUACUAUACAGCCUACUACCUCA | 0.668 ± 0.028
GGAGACCUAUGAUAAGUACCUACUACCUCA | < 0.0001
CCUCUGGAUACUAUUCAACCUACUAGCUCA | 1.37 ± 0.12
GGAGACGAUUCUAUACAACCUACUACGUCA | 0.92 ± 0.069
GGAGUGGAUAUUAUACAACCUACUACCUCA | 1.48 ± 0.072
GGAGUGGAUACUUUACAACCUACUACCUCA | 1.53 ± 0.086
CCUCUGGAUACUAUACAACCUACUACCUUCA | 1.88 ± 0.12

Sequence | pre-steady-state target cleavage rate
GGUCUGCAUACUAUACAACCUACUACCUGA | 0.677 ± 0.13
CCUCUGGAUCCUAUACAACCUACUACCUCA | 1.38 ± 0.14
GGACUGGAAACUAUACAACCUACUACCUCA | 1.44 ± 0.097
CCUCAGGAUUCUAUACAACCUACUACCUCA | 2.24 ± 0.13
GCUCUGGAUACUAUACAACCUACUACCUUCA | 1.9 ± 0.13
ACUCUGGAUACUAUACAACCUACUACCUCA | 2.19 ± 0.13
GGAGUGGAUACUAUACAACCUACUGACCUCA | 0.489 ± 0.043
GGAGUCCAUACUAUACAACCUACUACCUCA | 1.63 ± 0.091
CCUCUGGAUACGAUACAACCUACUACCUCA | 2.07 ± 0.11
GGAGACCUAUGAUAUCAACCUACUACCUACA | < 0.0001
GGAGUGGAUAGUAUACAACCUACUAGCUCA | 0.0218 ± 0.0063
GGACAGGAUACUAAACAACCUACUACCUCA | 1.64 ± 0.11
GCUCUGGAUAAUAUACAACCUACUACCUCA | 2.07 ± 0.13
GGAGGGGAUACUAUACAACCUACUACCUCA | 1.51 ± 0.069
CCUCAGGAUACUUUACAACCUACUACCUCA | 2.1 ± 0.13
GGAGUGGAUACUGAUACAACCUACUACCUCA | 1.3 ± 0.098
CCUCUGGAUACUAUACAACCUACUACCUCCA | 2.27 ± 0.14
GGAGUGGAUACUAUCAACCUACUACCUCA | 1.58 ± 0.11
GCUCUGCAUACUAUACAACCUACUACCACA | 1.98 ± 0.18
GCACUGGAAACUAUACAACCUACUACCUCA | 1.82 ± 0.089
GGAGAAGAUACUAUACAACCUACUACCUCA | 2.04 ± 0.11
GCUCUGGAUACGAUACAACCUACUACCUCA | 1.7 ± 0.086
GGAGUGCAUACUAUACUACCUACUACCUCA | 1.13 ± 0.092
GGUCUGCUUACUAUACAACCUACUACCUCA | 1.74 ± 0.12
GGUCUCGAUUCUAUACAACCUACUACCUCA | 1.74 ± 0.1

Sequence | pre-steady-state target cleavage rate
CCUCAGGAAACUAUACAACCUACUACCUCA | 2.04 ± 0.1
GGUCAGGAUUCUAUACAACCUACUACCUCA | 1.77 ± 0.12
GGUCAGGAUACUAUUCAACCUACUACCUCA | 1.79 ± 0.1
GCUCUGGAUACUAUACAACGUACUUCCUCA | 0.486 ± 0.045
GCUCUGGAUACUAAUACAACCUACUACCUCA | 1.49 ± 0.09
CUCUGGAUACUAUACAACCUACUACCUCA | 2.17 ± 0.14
GGAGACGAUACAAUACAACCUACUUCCUCA | 0.408 ± 0.056
GGUCUGCAUACUUUACAACCUACUACCUCA | 1.48 ± 0.12
GCUCUGGAUACUAUACAACCUACUACCUCG [g2:g29:cont:t1G] | 1.29 ± 0.098
GCUCUGGAUACUAUACAACCUAUUACCUCA | 1.88 ± 0.13
GGUCUGGAUACUAUACAACCUACUACUCUCA | 1.2 ± 0.1
GGUGUGGAUACUAUACAACCUACUACCUGA | 0.419 ± 0.069
GCUCUCGAUACUAUACAACCUACUACCUGA | 1.07 ± 0.11
GGUCUGGAUACUAUACAACCUACUACCUCU [g2:g28:cont:t1U] | 1.59 ± 0.11
GCUCUGGAUACUAUACAACCUACGACCUCA | 1.22 ± 0.083
GGAGACCUAACUAUACUACCUUCUACCUCA | 0.00903 ± 0.0034
GCUCUGGAUACUAUACAACCUACUAUCCUCA | 1.51 ± 0.11
GCUCAGGAUACUAUACAACCUACUACCUCA | 1.85 ± 0.11
GCUCAGGAUACUAUACAACCUACUACCUGA | 0.681 ± 0.042
GCUCUGCAUACUAUUCAACCUACUACCUCA | 1.93 ± 0.12
GGUCGUGGAUACUAUACAACCUACUACCUCA | 1.72 ± 0.093
CCUCUGAUACUAUACAACCUACUACCUCA | 2.11 ± 0.12
GCUCUGCUUACUAUACAACCUACUACCUCA | 1.96 ± 0.12
CCUCUGAAUACUAUACAACCUACUACCUCA | 2.09 ± 0.13
GCAGUGGAUACUAUACAACCUACUACCUCA | 1.85 ± 0.095
